# Reference: PubChem BioAssay AID485273 (Sanford-Burnham Center for Chemical Genomics, 2010)
# Out of some 330,000 compounds screened, about 1,500 (0.45%) were called active. Cut-off read from the data, not from the text of the source: active = inhibition above about 45% (passing the limit was not always enough); inconclusive = no clear call, values can overlap the other calls. The entries come from a sample that favours actives as a whole.
# Biological target: Ubiquitin-conjugating enzyme E2 N (Homo sapiens) (UniProt P61088)
# Assay: UBC13 polyubiquitin chain formation inhibitors, primary screen, biochemical, TR-FRET, uHTS (AID 485273)
# Details: at 20 µM, hits give high values
# Ubiquitin-conjugating enzyme E2 N (Homo sapiens), sequence (P61088 whole entry, looked up): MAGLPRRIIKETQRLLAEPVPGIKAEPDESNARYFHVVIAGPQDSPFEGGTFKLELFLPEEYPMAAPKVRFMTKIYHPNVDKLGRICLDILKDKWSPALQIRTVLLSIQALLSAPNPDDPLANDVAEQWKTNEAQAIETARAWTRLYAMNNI
row,SMILES,inhibition
1,COC(=O)c1cc(N2CCNCC2)nc2ccccc12,17.5% (inactive)
2,N#CCCn1ncc2ccccc21,0.9% (inactive)
3,Cn1cc(Cl)c(C(=O)NNC(=S)Nc2cccc(Cl)c2)n1,-10.5% (inactive)
4,COC(=O)c1ccc(CNC(=O)c2ccc3oc(C(C)C)nc3c2)cc1,-8.3% (inactive)
5,OCCNc1nc(Nc2ccc(Cl)c(Cl)c2)nc2ccccc12,68.2% (active)
6,O=C(CN1CCSCC1)N/N=C/c1ccc(Cl)cc1,-14.1% (inactive)
7,O=C(c1ccccc1)c1ccc(C(=O)N2CCN(c3ccccc3)CC2)cc1,4.4% (inactive)
8,CCC1CCC/C1=N\NC(=O)c1ccc(Cl)cc1 (stereo unspecified),6.6% (inactive)
9,O=C(N/N=C/c1ccccn1)c1ccc(S(=O)(=O)N2CCCCCC2)cc1,-2.2% (inactive)
10,CCCCn1c(N)c(N(CCOC)C(=O)c2cccc(OCc3ccccc3)c2)c(=O)[nH]c1=O,0.1% (inactive)
11,CC(C)(C)c1cc2cccnc2n1Cc1cccc(F)c1,11.4% (inactive)
12,Cc1ncc(CO)c(/C=N/NC(=O)c2cccc(S(=O)(=O)N3CCCC3)c2)c1O,52.7% (active)
13,O=C(NNC(=O)c1cc(-c2ccccc2Cl)nc2ccccc12)c1csc(N2CCOCC2)n1,1.5% (inactive)
14,O=C(COc1ccc(Br)cc1F)NCC1(N2CCCCC2)CCCCC1,-5.1% (inactive)
15,O=S(=O)(c1ccccc1)N1CN(Cc2ccc(F)cc2)c2nc3ccccc3nc21,-1.4% (inactive)
16,Oc1ccccc1-c1cc(-c2ccc(Cl)cc2)n[nH]1,14.2% (inactive)
17,COc1ccc(C)cc1NC(=S)Nc1ccccc1SC,-7.3% (inactive)
18,COc1cc2c(cc1OC)CN(C(C)C(=O)Nc1cccc(S(=O)(=O)N3CCOCC3)c1)CC2 (stereo unspecified),-1.1% (inactive)
19,O=C(NCCCN1CCOCC1)c1ccc2c(c1)N(Cc1cccc(F)c1)C(=O)c1ccccc1S2,13.3% (inactive)
20,CN(C)C(=O)c1ccc2c(c1)C1C3CCC(C3)C1C(c1ccccc1)N2 (stereo unspecified),-13.6% (inactive)
21,C#CCOCCOCCOCCNc1nc(N2CCN(C(=O)C([C@@H](C)O)n3cc([C@@H](N)CCCCN)nn3)CC2)nc(N2CCN(C(=O)[C@H](CCCCN)n3cc(CN)nn3)CC2)n1 (stereo partly specified),107% (active)

row,SMILES,inhibition
1,CC(OC(=O)CN1C(=O)C2CCCCC2C1=O)C(=O)Nc1ncc(Cl)cc1Cl (stereo unspecified),-6.5% (inactive)
2,Cc1nc(N2CCN(c3ccccn3)CC2)c2c(C)c(C(=O)Nc3ccc(F)cc3)sc2n1,47.4% (active)
3,Cc1ccccc1C(=O)O,-9% (inactive)
4,CCOC(=O)c1nnn(-c2nonc2OC)c1-c1ccccc1,1% (inactive)
5,CC(C)CC1(C(=O)NCc2ccccn2)C=CCN1C(=O)c1ccccc1 (stereo unspecified),13% (inactive)
6,O=C(Nc1ccccc1N1CCOCC1)c1ccc(OCc2cscn2)cc1,0.6% (inactive)
7,O=C(Nn1cnnc1)c1cc(Cl)ccc1Cl,-7.5% (inactive)
8,CCOC(=O)c1cccc(NS(=O)(=O)c2c(C(=O)N3CCCCCC3)c(C)n(C)c2C)c1,46.1% (active)
9,CCCc1cc(=O)[nH]c2nnc(SCC(=O)Nc3nnc(SCC)s3)n12,-15.5% (inactive)
10,CC(C)(CCl)C(=O)Nc1ccc(Sc2ccc(F)cc2)cc1,7.4% (inactive)
11,CCOC(=O)[C@@H]1[C@H]2COc3cc(OC)ccc3[C@@H]2N2C(=O)N(c3cccc(C)c3)C(=O)[C@@]12C,-7.1% (inactive)
12,CCCC[C@@H]1CN=C(N)N1CCCC,-4.4% (inactive)
13,O=C(/C=C/c1cccc([N+](=O)[O-])c1)OCC(=O)N1CCOCC1,-13.5% (inactive)
14,CCCc1cc(=S)n2c([nH]c3ccccc32)c1C#N,-11.8% (inactive)
15,Cc1ccc(NC(=O)c2cnc(SCC(=O)NCC3CCCO3)n(C)c2=O)cc1 (stereo unspecified),93.1% (active)
16,COc1ccc(C(=O)Nc2ccc(-n3nncc3C(C)(C)C)cc2)cc1,-4.8% (inactive)
17,Cc1c(C(=O)Nc2ccccc2)sc2nc3n(c(=O)c12)CCCCC3,-3% (inactive)
18,O=C(O)CC1(CC(=O)Nc2cccc(C(F)(F)F)c2)CCCC1,-1.1% (inactive)
19,C=CCn1c(SCc2ccc(Cl)c(Cl)c2)nnc1C(CO)NC(=O)c1ccc(OC)cc1 (stereo unspecified),15.9% (inactive)
20,COCCCNC(=O)CC1C[C@H](C(=O)N2CCCCC2)[C@@]2(CCc3ccccc3)c3[nH]c4ccccc4c3CCN2C1=O (stereo partly specified),14% (inactive)
21,CC(OC(=O)CNC(=O)c1ccco1)C(=O)Nc1ccc(Cl)cn1 (stereo unspecified),-3.2% (inactive)

row,SMILES,inhibition
1,Cc1c(CN2CCC(CO)(CCOc3ccccc3)CC2)[nH]c2ccc(Cl)cc12,72.1% (active)
2,COc1ccccc1N(C)S(=O)(=O)c1ccc(Cl)c(C(=O)N2CCC(C(N)=O)CC2)c1,1.7% (inactive)
3,COc1ccccc1NC(=O)CCN1CCN(c2ccc(Cl)cc2)CC1,-6% (inactive)
4,Cc1ccc2nc(Nc3ccccc3O)nc(-c3ccccc3)c2c1,0.7% (inactive)
5,CCc1ccc2nc(N(CCCN(C)C)C(=O)c3ccc4c(c3)OCCO4)sc2c1,21.3% (inactive)
6,O=C(CNC(=O)Cc1ccccc1)NCC(=O)OCC(=O)c1ccccc1Cl,12% (inactive)
7,Cc1cc(C)c(SCCc2ccncc2)c(C)c1,5.6% (inactive)
8,Cc1ccccc1C(CC(=O)c1cccs1)C(C#N)C#N (stereo unspecified),4.5% (inactive)
9,Cc1ccc(N(C(=O)c2snc(C(N)=O)c2N)C(C(=O)NCC2CCCO2)c2c[nH]c3ccccc23)cc1 (stereo unspecified),75% (active)
10,CC(NCc1nc2ccccc2n1C)C12CC3CC(CC(C3)C1)C2 (stereo unspecified),22.8% (inactive)
11,COc1ccccc1-c1sc2ccccc2c1-c1ccc(Br)nc1,21.7% (inactive)
12,CC[C@@H](C)[C@H](NC(=O)CCc1c(C)c2cc3c4c(oc3c(C)c2oc1=O)CCCC4)C(=O)O,2.9% (inactive)
13,Cn1c(C(=O)NCCc2ccsc2)cc2c(=O)n(C)c3ccccc3c21,20.8% (inactive)
14,CC(=O)Nc1cccc(NC(=O)c2ccc3c(c2)CCN3S(C)(=O)=O)c1,-2.7% (inactive)
15,C#CCOCCOCCOCCNc1nc(N2CCN(C(=O)[C@H](C(C)C)n3cc(CCO)nn3)CC2)nc(N2CCN(C(=O)[C@H]([C@@H](C)CC)n3cc(CCCN=C(N)N)nn3)CC2)n1,19.7% (inactive)
16,CC(C)(C)Oc1ccccc1Nc1nc(NCCO)nc(N2CCCC2)n1,8.7% (inactive)
17,O=C(CN1CCN(c2ccc(F)cc2)CC1)Nc1cccc(C(F)(F)F)c1,-4.5% (inactive)
18,COc1cc(/C=N/NC(=O)CNC(=O)c2ccncc2)ccc1OC(C)=O,-6.5% (inactive)
19,Cc1cccc(-n2cnc(C(=O)NNC(=S)Nc3ccccc3)c2)n1,84.4% (active)
20,OCCn1c(-c2ccccc2)csc1=Nc1ccccc1,-10.7% (inactive)
21,CCOc1ccc(/C=N/NC(N)=S)cc1,-0.6% (inactive)

row,SMILES,inhibition
1,O=C(Nc1ccon1)c1nc[nH]c1C(=O)NCc1ccccc1,-4.8% (inactive)
2,CN(C)CC(O)COc1ccc(C(C)(C)c2ccc(OCC(O)CN(C)C)cc2)cc1 (stereo unspecified),59.2% (active)
3,CCOCCCNC(=O)C(=O)NCCCOCC,-2.5% (inactive)
4,O=C(Nc1cccc([N+](=O)[O-])c1)Nn1cnnc1,-5.5% (inactive)
5,O=S(=O)(NC1CCCC1)c1ccc(-n2cnnn2)cc1,0.2% (inactive)
6,NC[C@H](Cc1ccccc1)NCCc1cc(C(F)(F)F)cc(C(F)(F)F)c1,65.5% (active)
7,NC(N)=N/N=C/c1ccc(OCc2ccc(Cl)cc2Cl)cc1,108% (active)
8,COc1ccc(-n2nnnc2-c2nc3ccccc3s2)cc1,53.4% (active)
9,C#CCOCCOCCOCCNc1nc(N2CCN(C(=O)[C@H](CCC(=O)O)n3cc(C(N)CO)nn3)CC2)nc(N2CCN(C(=O)[C@H](Cc3ccc(O)cc3)n3cc(C(N)[C@H](C)CC)nn3)CC2)n1 (stereo partly specified),-1.7% (inactive)
10,O=C(Cc1ccc(-n2c(=O)[nH]c3ccccc3c2=O)cc1)N1CCN(c2cccc(Cl)c2)CC1,-5.1% (inactive)
11,C#CCOCCOCCOCCNc1nc(N2CCN(C(=O)[C@H](CCCCN)n3cc(CCC(=O)O)nn3)CC2)nc(N2CCN(C(=O)[C@H](CCCCN)n3cc(CC(C)O)nn3)CC2)n1 (stereo partly specified),2% (inactive)
12,COc1cccc(/C=C2\Sc3ccc(C(=O)NCC4CCCO4)cc3N(C)C2=O)c1 (stereo unspecified),-7.4% (inactive)
13,Cc1cc(C)n(CC(O)CN(c2ccccc2)S(=O)(=O)c2ccc3ccccc3c2)n1 (stereo unspecified),-8.5% (inactive)
14,COc1ccnc2c1c(=O)n(Cc1cccc(F)c1)c(=O)n2C,48.2% (active)
15,C=C1c2c(Cl)ccc(O)c2C(O)=C2C(=O)[C@]3(O)C(O)=C(C(N)=O)C(=O)[C@@H](N(C)C)[C@@H]3[C@@H](O)C12 (stereo partly specified),57.1% (active)
16,COc1ccc(-c2sc3ccccc3c2-c2ccc(OCCN3CCOCC3)cc2)cc1,54.3% (active)
17,Cc1ccc2c(c1)C(c1ccccc1)N(C(=O)c1ccc(S(=O)(=O)N3CCOCC3)cc1)CC(=O)N2 (stereo unspecified),0.9% (inactive)
18,COc1ccc2c(CC(=O)NNC(=O)c3ccccc3F)coc2c1,7.9% (inactive)
